The source of these data is PubChem BioAssay (NCATS).

Values without a mark were called inactive. No rule for the calls is given here.
Potency is read from the fitted curve at half-maximal effect.

The subject of the test is HIV-1 nucleocapsid protein NCp7 (binding to TG oligonucleotide). Kind of test: HIV Nucleocapsid (AID 346).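 Also: potency is for inhibitors that block NC binding and lower polarization.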 As to conditions: HIV-1 NC / fluorescein-TGTGTGTG probe, fluorescence polarization. As to the method:
NCGC Assay Overview: HIV-1 nucleocapsid protein (HIV-1 NC) is a small (6.5 kDa) basic zinc-finger protein which participates in packaging of viral genomic RNA. The spacing and metal-chelating residues (3 Cys, 1 His) of the Cys-X2-Cys-X4-His-X4-Cys Zn fingers are conserved among all known retroviruses (J. Med. Chem. 1998, 41, 1371-1381). HIV-1 NC was assayed for its binding to the consensus sequence single-stranded 5'-TGTGTGTG. […] High salt was included to increase the stringency of binding and inhibitor screen. Reducing agents and zinc were present to stabilize the nucleocapsid zinc-finger protein.
NCGC Assay Protocol Summary: Buffer. Hepes pH 7.5, 250mM NaCl, 1uM ZnCl2. 0.004% polyethylene glycol 20000. TCEP (100 uM) and 2-Mercaptoethanol (5 mM), added fresh the day of the experiment. Reagents/Controls. 10 nM TG4xF only in columns 3 and 4 as negative control. 10 nM TG4xF/100 nM HIV-1 NC in columns 1, 2, 5-48. Titration of control compound NSC-13778 (from 20 mM, then 1:2) pin-transferred to column 2. Assay Steps. Two uL of reagents were dispensed to 1536-well Kalypsys black plates. The plates were centrifuged for 1 min at 1000 rpm. Compounds and controls (20 nL) were transferred via Kalypsys PinTool. The plates were incubated for 1 hr at room temperature, and then read on ViewLux (Perkin-Elmer). High-throughput CCD imager using fluorescein polarization filter set and 45 seconds exposure time.
For the molecule `CS(=O)(=O)Nc1cccc(-c2cc(NCc3ccccc3)ncn2)c1`, the Potency is above 20 µM.

Take `CN(C)c1ncc2nc(-c3ccccc3)c(=O)n(C3CC3)c2n1`: the Potency is above 20 µM.

As to `COc1ccc(-c2nc3cnc(Oc4ccccc4)nc3n(Cc3cccs3)c2=O)cc1`, the Potency is above 20 µM.

`COc1ccc2[nH]cc(CCNc3ncncc3-c3ccccc3Cl)c2c1`: the Potency is above 20 µM.

For the molecule `O=c1c(CCc2ccccc2)nc2cnc(N3CCOCC3)nc2n1-c1ccccc1`, the Potency was above 20 µM.

Regarding `CN(C)Cc1ccccc1-c1ccc2ncnc(N(C)Cc3ccco3)c2c1`, the Potency was above 20 µM.

For `CC(=O)N1CCC2(CCCN(C(=O)Nc3cccc(F)c3)C2)CC1`, the Potency is above 20 µM.

With `O=C(c1cccc(F)c1)N1CCC[C@@]2(CCN(c3cccc(-c4ccccc4)c3)C2)C1`, the Potency is above 20 µM.

Take `Cc1ccccc1-c1cncnc1NCCN1CCOCC1`: the Potency was above 20 µM.

In the case of `c1csc(CNc2ccnc(-c3ccoc3)n2)c1`, the Potency was above 20 µM.

Consider `O=c1c(-c2ccc(F)cc2)nc2cnc(N3CCOCC3)nc2n1CCc1ccccc1`, for which the Potency is above 20 µM.

For `O=c1c(-c2ccccc2)nc2cnc(N3CCOCC3)nc2n1C1CC1`, the Potency was above 20 µM.

For the molecule `CN(C)c1ccc(-c2cncnc2Nc2ccccc2)cc1`, the Potency is above 20 µM.

`COCCn1c(=O)c(-c2cn(C)c3ccccc23)nc2cnc(N3CCOCC3)nc21`: the Potency is above 20 µM.

In the case of `O=c1c(-c2ccc(Cl)cc2)nc2cncnc2n1Cc1ccccc1`, the Potency was above 20 µM.

For the molecule `Cc1nc2cnc(N(C)C)nc2n(CCC#N)c1=O`, the Potency is above 20 µM.

For the molecule `CC(=O)N1CCC2(CCCN(C(c3ccccc3)c3ccccc3)C2)CC1`, the Potency is above 20 µM.

For `COCCn1c(=O)c(-c2ccc(F)cc2)nc2cnc(Nc3cccc(OC)c3)nc21`, the Potency is above 20 µM.

For the molecule `COc1ncc2nc(C)c(=O)n(-c3ccccc3)c2n1`, the Potency was above 20 µM.

As to `COc1ncc2nc(CCc3ccccc3)c(=O)n(Cc3ccc(F)cc3)c2n1`, the Potency is above 20 µM.

As for `Cc1ccccc1-c1cncnc1N1CCNCC1`, the Potency was above 20 µM.

For `CN1CCN(c2ncncc2-c2ccccc2Cl)CC1`, the Potency is above 20 µM.

As to `O=c1c(-c2cccs2)nc2cncnc2n1Cc1ccc(F)cc1`, the Potency is above 20 µM.

`Cc1nc2cnc(OCc3ccccc3)nc2n(CCc2ccccc2)c1=O`: the Potency was above 20 µM.

Consider `COc1ccc(CNc2ncnc3ccc(-c4cccc(NS(C)(=O)=O)c4)cc23)c(OC)c1`, for which the Potency was above 20 µM.

Turning to `COc1ccc(NC(=O)N2CC[C@@]3(CCCN(C(=O)c4c(C)noc4C)C3)C2)cc1`, the Potency was above 20 µM.

Take `CN1CCN(c2ncc3ncc(=O)n(CCC#N)c3n2)CC1`: the Potency was above 20 µM.

`CN1CCN(c2ncnc3ccc(-c4ccccc4C(F)(F)F)cc23)CC1`: the Potency is above 20 µM.

Take `Cc1noc(C)c1C(=O)N1CCC[C@@]2(CCN(C(=O)NC(C)C)C2)C1`: the Potency was above 20 µM.

For `Cc1cccc(CNc2ccnc(-c3ccccc3C(F)(F)F)n2)c1`, the Potency is above 20 µM.

As to `COc1ncc2ncc(=O)n(C[C@H]3CCCO3)c2n1`, the Potency was above 20 µM.

For the molecule `CN(C)c1ccc(-c2cncnc2NCCc2cnc[nH]2)cc1`, the Potency is above 20 µM.

Consider `CN(C)C(=O)c1ccc(-c2cc(Nc3ccccc3)ncn2)cc1`, for which the Potency is above 20 µM.

As to `COc1ccc(-c2nc3cnc(OCc4ccccc4)nc3n(CCC#N)c2=O)cc1`, the Potency is above 20 µM.

`COCCNc1ncnc2ccc(-c3ccccc3C(F)(F)F)cc12`: the Potency is above 20 µM.

`COc1cccc(Cn2c(=O)c(-c3ccc(F)cc3)nc3cnc(N4CCOCC4)nc32)c1`: the Potency was above 20 µM.

`COc1ccc(-c2nc3cnc(OC)nc3n(Cc3ccc(F)cc3)c2=O)cc1`: the Potency was above 20 µM.

As for `COCCNc1cc(-c2ccccc2CN(C)C)ncn1`, the Potency is above 20 µM.

`O=C(c1cnccn1)N1CCC[C@@]2(CCN(Cc3cc(C(F)(F)F)cc(C(F)(F)F)c3)C2)C1`: the Potency was above 20 µM.

As for `Cn1c(=O)c(-c2ccc(F)cc2)nc2cncnc21`, the Potency was above 20 µM.
